Test results as given in PubChem BioAssay (Tox21).
Records with an inconclusive call do not appear. Activity calls are given as the source filed them. Unless noted, the call rests on the fitted dose curve.

Assays:
[1] = qHTS assay to identify small molecule agonists of the peroxisome proliferator-activated receptor delta (PPARd) signaling pathway - cell viability counter screen (AID 743211; active means well fitted curve in the direction sought with a large enough effect in the repeat runs; an effect the other way counts as inactive or inconclusive; further: nearly all actives have a fitted effect of over 55% in size)
In short: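 Multiplexed format: after the 2 h room-temperature LiveBLAzer B/G FRET step, CellTiter-Glo was added to the same wells. Luminescence after 30 min gave cell viability; compound exposure was 17 h at 37C.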

[2] = qHTS assay to identify small molecule antagonists of the peroxisome proliferator-activated receptor delta (PPARd) signaling pathway - cell viability counter screen (AID 743213; active means well fitted curve in the direction sought with a large enough effect in the repeat runs; an effect the other way counts as inactive or inconclusive; further: nearly all actives have a fitted effect of over 50% in size)
In short: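 HEK293H PPARd UAS-bla cells, 5 h pre-incubation, compound + L165041 300 nM final, 17 h 37 C; B/G FRET substrate 2 h RT; then CellTiter-Glo 30 min RT, luminescence.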

[3] = qHTS assay to identify small molecule agonists of the farnesoid-X-receptor (FXR) signaling pathway - cell viability counter screen (AID 743218; active means well fitted curve in the direction sought with a large enough effect in the repeat runs; an effect the other way counts as inactive or inconclusive; further: nearly all actives have a fitted effect of over 45% in size)
In short: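 FXR-UAS-bla HEK 293T cells, plated 5 h at 37 C, were exposed to compounds for 16 h at 37 C. CellTiter-Glo was then added to the same wells as the bla readout; luminescence read after 30 min at room temperature.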

[4] = qHTS assay to identify small molecule antagonists of the farnesoid-X-receptor (FXR) signaling pathway - cell viability counter screen (AID 743221; active means well fitted cell-killing curve with a large enough effect in the repeat runs, not every such curve was filed as active; further: nearly all actives have a fitted effect of over 50% in size)
In short: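 CellTiter-Glo, 30 min RT, luminescence; same wells as the LiveBLAzer FRET read. Cells: FXR-UAS-bla HEK 293T. Treatment: compound with chenodeoxycholic acid 50 uM final, 16 h at 37 C.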

[5] = target: Vitamin D3 receptor (Homo sapiens) (UniProt P11473); test: qHTS assay to identify small molecule agonists of the vitamin D receptor (VDR) signaling pathway (AID 743222)
In short: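 VDR-bla cells were plated 4 h at 37C/5% CO2, then exposed to compounds in DMSO for 16 h. After LiveBLAzer B/G FRET substrate addition and 2 h at room temperature, beta-lactamase reporter fluorescence was read.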

[6] = target: Vitamin D3 receptor (Homo sapiens) (UniProt P11473); test: qHTS assay to identify small molecule antagonists of the vitamin D receptor (VDR) signaling pathway (AID 743223; active means well fitted inhibition curve with a large enough effect in the signal ratio in the repeat runs, not every such curve was filed as active; the % refers to the signal ratio)
In short: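 After VDR-bla cells are plated and left 4 h at 37C, DMSO-dissolved compounds and 3 nM (final) calcitriol agonist are added. Incubation continues 16 h at 37C; FRET beta-lactamase substrate then develops 2 h at room temperature.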

[7] = qHTS assay to identify small molecule agonists of the vitamin D receptor (VDR) signaling pathway - cell viability counter screen (AID 743224; active means well fitted curve in the direction sought with a large enough effect in the repeat runs; an effect the other way counts as inactive or inconclusive; further: series mostly up to about 63 µM; nearly all actives have a fitted effect of over 50% in size)
In short: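 VDR-bla cells were preincubated 4 h at 37C/5% CO2, then exposed to compounds for 16 h. After the 2 h room-temperature bla FRET read, CellTiter-Glo was added to the same wells and luminescence read after 30 min.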

[8] = qHTS assay to identify small molecule antagonists of the vitamin D receptor (VDR) signaling pathway - cell viability counter screen (AID 743225; active means well fitted curve in the direction sought with a large enough effect in the repeat runs; an effect the other way counts as inactive or inconclusive; further: nearly all actives have a fitted effect of over 50% in size)
In short: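 Cytotoxicity toward the VDR-bla HEK 293T line was scored by ATP-based CellTiter-Glo luminescence, read in the wells already used for the beta-lactamase readout after 16 h compound treatment under 3 nM 1-alpha,25-dihydroxyvitamin D3 stimulation.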

[9] = qHTS assay to identify small molecule agonists of the NFkB signaling pathway - cell viability counter screen (AID 1159515); further: series mostly up to about 61 µM; nearly all actives have a fitted effect of over 55% in size
In short: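 NFkB-bla ME-180 cells, 2,000/well, were plated overnight at 37 C, 5% CO2, then exposed to compounds in DMSO for 5 hr. After the bla FRET read, CellTiter-Glo was added to the same wells; luminescence was read after 30 min at room temperature.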

[10] = qHTS assay to identify small molecule agonists of the endoplasmic reticulum stress response signaling pathway (AID 1159516; active means well fitted activation curve with a large enough effect in the signal ratio in the repeat runs, not every such curve was filed as active; the % refers to the signal ratio)
In short: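 CellSensor ESRE-bla HeLa cells, carrying a beta-lactamase reporter driven by the ER stress response element, were plated overnight and exposed to compounds for 5 hr at 37 C. Reporter activity was read as FRET substrate fluorescence after 2 hr at room temperature.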

[11] = qHTS assay to identify small molecule agonists of the endoplasmic reticulum stress response signaling pathway - cell viability counter screen (AID 1159517)
In short: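 Luminescence readout: CellTiter-Glo, 30 min RT, same wells as the ESRE-bla reporter read. HeLa ESRE-bla, 1,500 cells/well, o/n 37 C; cpd 5 hr 37 C/5% CO2.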

[12] = qHTS assay to identify small molecule antagonists of the retinoid-related orphan receptor gamma (ROR-gamma) signaling pathway - cell viability counter screen (AID 1159520; active means well fitted curve in the direction sought with a large enough effect in the repeat runs; an effect the other way counts as inactive or inconclusive; further: nearly all actives have a fitted effect of over 50% in size)
In short: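 Tet-on ROR gamma CHO cells (1,000/well) were plated 4 hr, given compounds in DMSO for 2 hr at 37 C, then induced with 1 uM final doxycycline for 16 hr. Viability was read as ATP by CellTiter-Glo luminescence after 30 min.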

[13] = qHTS assay to identify small molecule agonists of the AP-1 signaling pathway - cell viability counter screen (AID 1159525); further: nearly all actives have a fitted effect of over 55% in size
In short: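 ME-180 AP-1-bla, 2500 cells/well, Opti-MEM + 0.5% dialyzed FBS; overnight 37 °C; cpd 15-pt titration, 5 h 37 °C; CellTiter-Glo 30 min RT; luminescence read; normalised to TOAB and DMSO controls.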

[14] = qHTS assay to identify small molecule agonists of the AP-1 signaling pathway (AID 1159526)
[15] = target: Retinoic acid receptor RXR-alpha (Homo sapiens) (UniProt P19793); test: qHTS assay to identify small molecule agonists of the RXR signaling pathway (AID 1159527); further: nearly all actives have a fitted effect of over 35% in size
In short: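 Reporter activation is measured as beta-lactamase activity via FRET substrate cleavage (emission 460/530 nm) in HEK 293T cells expressing an RXR-alpha-driven bla construct, following 16 hr compound exposure at 37 C.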

[16] = target: Peroxisome proliferator-activated receptor delta (Homo sapiens) (UniProt Q03181); test: qHTS assay to identify small molecule agonists of the peroxisome proliferator-activated receptor delta (PPARd) signaling pathway (AID 743212)
In short: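 GeneBLAzer PPARd UAS-bla HEK293H cells (beta-lactamase reporter under UAS control), plated and rested 5 h at 37 C, then exposed to compounds in DMSO at 37 C; LiveBLAzer B/G FRET substrate added, 2 h room temperature, fluorescence read.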

[17] = target: Peroxisome proliferator-activated receptor delta (Homo sapiens) (UniProt Q03181); test: qHTS assay to identify small molecule antagonists of the peroxisome proliferator-activated receptor delta (PPARd) signaling pathway (AID 743215; active means well fitted inhibition curve with a large enough effect in the signal ratio in the repeat runs, not every such curve was filed as active; the % refers to the signal ratio;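 further: cells stimulated with agonist L165041 at 300 nM final during compound exposure; series mostly up to about 62 µM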)
In short: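 PPARd UAS-bla HEK293H cells were pre-incubated 5 h at 37 C, then given test compounds in DMSO plus agonist L165041 (300 nM final). After 17 h at 37 C, beta-lactamase FRET substrate was added; fluorescence read after 2 h at room temperature.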

[18] = target: Bile acid receptor (Homo sapiens) (UniProt Q96RI1); test: qHTS assay to identify small molecule antagonists of the farnesoid-X-receptor (FXR) signaling pathway (AID 743217; active means well fitted inhibition curve with a large enough effect in the signal ratio in the repeat runs, not every such curve was filed as active; the % refers to the signal ratio)
In short: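 FXR-UAS-bla HEK 293T cells pre-incubated 5 h at 37 °C, then exposed to compounds with chenodeoxycholic acid (50 uM final) for 16 h at 37 °C. Beta-lactamase reporter read by LiveBLAzer B/G FRET substrate fluorescence after 2 h at room temperature.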

[19] = target: Bile acid receptor (Homo sapiens) (UniProt Q96RI1); test: qHTS assay to identify small molecule agonists of the farnesoid-X-receptor (FXR) signaling pathway (AID 743220; active means well fitted activation curve with a large enough effect in the signal ratio in the repeat runs, not every such curve was filed as active; the % refers to the signal ratio)
In short: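 Beta-lactamase reporter under UAS control in GeneBLAzer FXR HEK 293T cells (5000/well) measured with LiveBLAzer FRET substrate after 2 h at room temperature. Compound exposure lasted 16 h at 37C.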

Measured: Potency

Vitamin D3 receptor (Homo sapiens), sequence (P11473 whole entry, looked up): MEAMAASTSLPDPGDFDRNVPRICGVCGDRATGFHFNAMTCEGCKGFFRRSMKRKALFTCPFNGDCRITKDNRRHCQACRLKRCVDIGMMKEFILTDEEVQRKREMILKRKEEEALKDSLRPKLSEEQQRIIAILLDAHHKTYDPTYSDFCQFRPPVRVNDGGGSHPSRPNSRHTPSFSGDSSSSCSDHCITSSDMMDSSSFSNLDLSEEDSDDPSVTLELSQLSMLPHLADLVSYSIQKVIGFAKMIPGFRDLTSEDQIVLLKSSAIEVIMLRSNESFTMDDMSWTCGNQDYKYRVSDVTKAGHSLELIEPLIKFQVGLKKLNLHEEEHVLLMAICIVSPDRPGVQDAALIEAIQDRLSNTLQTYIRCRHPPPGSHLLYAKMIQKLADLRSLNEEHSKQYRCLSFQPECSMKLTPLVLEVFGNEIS
Retinoic acid receptor RXR-alpha (Homo sapiens), sequence (P19793 whole entry, looked up): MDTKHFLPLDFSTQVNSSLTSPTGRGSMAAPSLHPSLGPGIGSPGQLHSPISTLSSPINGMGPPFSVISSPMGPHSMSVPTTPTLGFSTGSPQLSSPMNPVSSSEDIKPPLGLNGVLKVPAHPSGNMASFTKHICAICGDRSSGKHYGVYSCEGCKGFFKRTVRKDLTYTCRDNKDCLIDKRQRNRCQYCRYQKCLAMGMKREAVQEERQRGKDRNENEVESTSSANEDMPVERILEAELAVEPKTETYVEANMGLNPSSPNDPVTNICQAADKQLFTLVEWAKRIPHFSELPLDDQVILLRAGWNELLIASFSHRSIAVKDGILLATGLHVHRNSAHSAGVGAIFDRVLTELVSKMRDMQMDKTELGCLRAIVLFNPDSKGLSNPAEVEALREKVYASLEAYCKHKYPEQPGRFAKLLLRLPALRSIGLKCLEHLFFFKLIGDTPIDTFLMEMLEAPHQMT
Peroxisome proliferator-activated receptor delta (Homo sapiens), sequence (Q03181 whole entry, looked up): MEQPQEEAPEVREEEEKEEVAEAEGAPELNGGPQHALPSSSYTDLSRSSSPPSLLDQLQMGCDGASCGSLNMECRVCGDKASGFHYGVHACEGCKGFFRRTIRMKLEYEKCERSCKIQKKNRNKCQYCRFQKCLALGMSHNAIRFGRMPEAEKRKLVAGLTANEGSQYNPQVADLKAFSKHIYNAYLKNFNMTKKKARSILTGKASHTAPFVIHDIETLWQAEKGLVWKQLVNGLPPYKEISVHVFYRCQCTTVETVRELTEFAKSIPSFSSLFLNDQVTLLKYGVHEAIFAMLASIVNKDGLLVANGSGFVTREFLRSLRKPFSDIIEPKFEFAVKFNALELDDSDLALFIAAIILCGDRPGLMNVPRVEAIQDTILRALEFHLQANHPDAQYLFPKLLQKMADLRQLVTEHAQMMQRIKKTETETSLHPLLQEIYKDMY
Bile acid receptor (Homo sapiens), sequence (Q96RI1 whole entry, looked up): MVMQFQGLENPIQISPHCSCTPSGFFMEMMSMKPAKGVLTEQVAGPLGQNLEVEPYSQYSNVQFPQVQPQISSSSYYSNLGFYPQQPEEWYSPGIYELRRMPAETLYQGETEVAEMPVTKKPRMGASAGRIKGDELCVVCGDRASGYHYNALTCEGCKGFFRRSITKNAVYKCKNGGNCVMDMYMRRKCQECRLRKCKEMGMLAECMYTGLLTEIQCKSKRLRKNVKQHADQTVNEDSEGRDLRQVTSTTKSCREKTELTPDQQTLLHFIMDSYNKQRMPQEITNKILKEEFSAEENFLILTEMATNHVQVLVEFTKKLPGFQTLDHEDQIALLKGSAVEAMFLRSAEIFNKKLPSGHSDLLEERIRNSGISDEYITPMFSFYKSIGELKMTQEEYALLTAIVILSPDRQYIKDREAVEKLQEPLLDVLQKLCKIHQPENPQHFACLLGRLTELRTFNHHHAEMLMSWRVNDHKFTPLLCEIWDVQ

CN1CC[C@]23c4c5ccc(O)c4O[C@H]2[C@@H](O)C=C[C@H]3[C@H]1C5
not listed: [16] | [17] | [18] | [19]
inactive: all other assays above

CCOC(=O)c1cncn1C(C)c1ccccc1 (configuration not stated)
not listed: [4] | [5] | [6] | [7] | [8] | [18] | [19]
inactive: all other assays above

CCC1CCC(=O)O1 (configuration not stated)
not listed: [4] | [6] | [8] | [17] | [18] | [19]
inactive: all other assays above

C#CC(O)(C=CCl)CC (configuration not stated)
not listed: [1] | [8] | [13]
inactive: all other assays above

COC1=CC(=O)O[C@@H](/C=C/c2ccc3c(c2)OCO3)C1
not listed: [1] | [4] | [5] | [6] | [15] | [18] | [19]
inactive: all other assays above

Nc1ccccc1C(=O)OCCc1ccccc1
not listed: [15] | [16] | [17] | [18] | [19]
inactive: all other assays above

CN(C)C(=O)Nc1cccc(OC(=O)NC(C)(C)C)c1
not listed: [6] | [17] | [18] | [19]
inactive: all other assays above
